Assay [1] in a line: AP1 Signaling Pathway (AID 357). Note: % is set by controls: 0 for no effect and ±100 for the full control effect. In short, it runs like this: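 Modulation of EGF-driven AP-1 transcription was assessed with a beta-lactamase reporter in ME-180 cells. Compound and EC50 EGF were co-incubated 5 hours at 37 °C before 2.5-hour CCF4 loading at room temperature and dual-emission reading.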
The target of assay [2] is Cytochrome P450 1A2 (Homo sapiens) (UniProt P05177). Briefly: p450-cyp1a2 (AID 410; calls by dose curve; note: potency is the fitted concentration of half-maximal effect;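 for activity change, negative = inhibition: -100% = full effect of reference inhibitor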). In short, it runs like this:
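Luminescent demethylation readout: Luciferin-ME (100uM, equal to Km) turned over by 20nM CYP1A2 for 60 min at room temperature after NADPH regeneration addition, following 10 min compound preincubation. Normalization used 57 uM furafylline as full inhibition.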

Assay [3] in a line: NFAT Signaling Pathway (AID 444).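 Note: carbachol stimulus at about its EC50 of 1 µM final; % is set by controls: 0 for no effect and ±100 for the full control effect.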 The settings on record: Jurkat NFAT-bla M1, carbachol, beta-lactamase ratio, 5 h; at 17.2 µM (top of the series) unless noted. The method, boiled down:
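Jurkat cells with NFAT-driven β-lactamase reporter and co-expressed M1 receptor, stimulated with carbachol (final 1 uM, ~EC50), compound titration, 5 h at 37 °C. CCF4 loaded 1 h at RT; 460/530 nm ratio gave %activity and AC50.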

Assay [4] concerns the target Mitogen-activated protein kinase 10 (Mus musculus) (UniProt Q61831). Briefly: JNK3 AlphaScreen Assay (AID 530).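 Note: kinase came from lysate of stimulated human HepG2 cells; signal reports phosphorylation of biotinylated GST-cJun 1-79 at Ser73 with 10 µM ATP; % is set by controls: 0 for no effect and ±100 for the full control effect.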 In short, it runs like this:
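Activity was read by AlphaScreen after JNK3-containing HepG2 lysate (cytokine pre-activated) phosphorylated biotinylated GST-cJun with 10 uM ATP at room temperature. Phospho-Ser73 cJun antibody with Protein-A acceptor beads provided detection.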
For orientation: Bead proximity is the source of the signal in Alpha formats.

In assay [5] the target is 3',5'-cyclic-AMP phosphodiesterase 4B (Homo sapiens) (UniProt Q07343). Kind of assay: qHTS Assay for Inhibitors of PDE-IV (AID 607; active = well fitted activation curve with a large enough effect in the main read-out, with a control signal flat, not every such curve was filed as active; note: % of control where 0% means no effect). In short, it runs like this:
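Live HEK293 cells with a modified cyclic nucleotide-gated (CNG) channel report intracellular cAMP via membrane-potential dye fluorescence (ex 535/em 590 nm). Endogenous PDE-IV was targeted. Compounds were tested at up to 22.9 uM final; RO 20-1724 100 uM served as control.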
A general note: qHTS replaces the single test concentration by a dilution series.

Assay [6] can be described thus: qHTS Assay for Lipid Storage Modulators (AID 1519; calls by dose curve). The settings on record: Drosophila S3 cells, BODIPY lipid droplet/cell ratio, laser cytometry, cells loaded with oleic acid. In short, it runs like this: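 Cells seeded at 5,000 per well were treated with compounds over a concentration series and loaded with oleic acid (400 uM, as added). Lipid droplet fluorescence (488 nm excitation, 500-530 nm channel) was read by laser-scanning cytometry and normalized to 20 uM Triacsin C.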

The target of assay [7] is Glucocorticoid receptor (Homo sapiens) (UniProt P04150). Kind of assay: GR-EFC Redistribution (AID 451; calls by dose curve; note: potency is the fitted concentration of half-maximal effect). The settings on record: CHO-K1 GR-EFC translocation, beta-gal luminescence, 2 h. In short, it runs like this: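 CHO-K1 cells expressing nuclear EA and GR-ED fragments of b-gal; compounds titrated up to 46 uM final, 2 h at 37 C. GR nuclear translocation read as complemented b-gal luminescence after 1 h RT detection.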
Chain of Glucocorticoid receptor (Homo sapiens) (P04150 whole entry, looked up, the tested form may be a part): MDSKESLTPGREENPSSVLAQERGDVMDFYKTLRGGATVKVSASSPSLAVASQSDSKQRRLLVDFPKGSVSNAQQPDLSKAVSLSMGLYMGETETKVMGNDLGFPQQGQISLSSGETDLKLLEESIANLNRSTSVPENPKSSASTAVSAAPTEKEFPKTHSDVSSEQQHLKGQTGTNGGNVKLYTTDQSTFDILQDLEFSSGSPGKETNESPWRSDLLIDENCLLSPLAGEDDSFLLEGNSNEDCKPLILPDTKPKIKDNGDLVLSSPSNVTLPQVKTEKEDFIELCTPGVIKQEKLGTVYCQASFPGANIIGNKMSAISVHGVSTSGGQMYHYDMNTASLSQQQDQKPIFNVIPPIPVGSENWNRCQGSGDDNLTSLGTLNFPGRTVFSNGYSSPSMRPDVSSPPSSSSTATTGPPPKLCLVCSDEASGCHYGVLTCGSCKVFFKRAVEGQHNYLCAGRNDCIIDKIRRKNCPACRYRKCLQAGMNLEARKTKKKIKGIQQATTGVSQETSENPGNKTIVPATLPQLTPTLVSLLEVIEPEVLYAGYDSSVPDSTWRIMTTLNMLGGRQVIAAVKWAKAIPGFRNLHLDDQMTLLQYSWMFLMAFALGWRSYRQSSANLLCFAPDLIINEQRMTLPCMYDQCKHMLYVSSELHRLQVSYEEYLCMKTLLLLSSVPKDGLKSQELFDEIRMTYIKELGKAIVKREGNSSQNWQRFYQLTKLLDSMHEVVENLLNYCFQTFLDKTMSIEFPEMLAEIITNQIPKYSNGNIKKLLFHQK

The target in assay [8] is Ubiquitin carboxyl-terminal hydrolase 1 (Homo sapiens) (UniProt O94782). Briefly: Inhibitors of USP1/UAF1: Pilot qHTS (AID 504865; active = well fitted curve in the direction sought with a large enough effect; an effect the other way counts as inactive or inconclusive;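 note: rhodamine fluorescence freed from ubiquitin-rhodamine substrate followed over time; top concentration of the series differs between compounds; % is set by controls: 0 for no effect and ±100 for the full control effect; nearly all actives have a fitted effect of over 35% in size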). The method, boiled down:
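USP1/UAF1 complex at 1 nM preincubated 15 min at room temperature with compound, then Ub-Rho substrate added at 150 nM final. Fluorescence (480/540 nm) read kinetically in 50 mM HEPES pH 7.8, 0.5 mM EDTA, 1 mM TCEP, 0.1 mg/ml BSA, 0.01% Tween-20.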

The nature of assay [9]: Stat Signaling Pathway (AID 446).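 Note: ME-180 cervical cancer cells given 40 pM IL-6 alongside compound; SIE-controlled beta-lactamase reporter measured as 460/530 nm FRET emission ratio; % is set by controls: 0 for no effect and ±100 for the full control effect.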 In short, it runs like this:
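Overnight-plated ME-180 cells bearing a STAT Inducible Element beta-lactamase reporter; 5 h co-exposure to compound and 40 pM IL-6; values normalized to 300 pM IL-6 and 125 nM JAK inhibitor controls.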

In assay [10] the target is Glucocorticoid receptor (Homo sapiens) (UniProt P04150). Briefly: GR-GFP Redistribution (AID 450;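 active = compounds whose dose series gives a full or clear partial fitted curve of increased nuclear translocation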; note: potency is the fitted concentration of half-maximal effect). The settings on record: U2OS GR-GFP nuclear translocation, laser cytometry, 2 h.
The target in assay [11] is ATP-dependent 6-phosphofructokinase (Trypanosoma brucei brucei) (UniProt O15648). Briefly: qHTS Assay to Find Inhibitors of T. brucei phosphofructokinase: hit validation (AID 492961; active = well fitted curve in the direction sought with a large enough effect; an effect the other way counts as inactive or inconclusive). In short, it runs like this:
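Compounds titrated; %activity normalized to 0x and 1x enzyme controls, curve-fitted. Readout: ADP-Glo luminescence after 45 min room-temperature reaction of 1.25 nM PFK, 0.1 mM ATP, 0.5 mM F6P, pH 8.0.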

Assay [12] addresses Luciferin 4-monooxygenase (Photinus pyralis) (UniProt P08659). Kind of assay: Biochemical firefly luciferase enzyme assay for NPC (AID 624030; active = well fitted curve in the direction sought with a large enough effect; an effect the other way counts as inactive or inconclusive;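 note: purified P. pyralis luciferase at 10 nM with luciferin and ATP substrate; 0% = DMSO and -100% = full luciferase inhibition by PTC124 control; nearly all actives have a fitted effect of over 70% in size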). The method, boiled down: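 Purified P. pyralis luciferase at 10 nM in 50 mM Tris Acetate (final), luminescence read within 5 minutes of enzyme addition to compounds. Activity normalised to PTC124 versus DMSO; concentration-response curves classed by r2, magnitude and activity.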

The subject of another assay is SC27B. Kind of assay: qHTS profiling for inhibitors of Plasmodium falciparum proliferation (AID 504749; active = well fitted curve in the direction sought with a large enough effect; an effect the other way counts as inactive or inconclusive; note: potency is the fitted concentration of half-maximal effect; nearly all actives have a fitted effect of over 60% in size). The settings on record: P. falciparum in erythrocytes, SYBR Green DNA, 72 h; series mostly up to 12.8 µM. The method, boiled down: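 Each compound contacts P. falciparum-infected red blood cells for 72 h at 37 C; lysis buffer (Tris, EDTA, saponin, Triton X, SYBR Green I) is added and fluorescence measured next morning; values normalized to controls.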

[13] abbreviates: measured here: cell count channel max response.
The mark [14] stands for this setting: measured here: lipid channel max response.

Each structure is given as a SMILES string. Inconclusive results are not listed. The source made the active and inactive calls. Unless noted, calls come from the whole dose curve; as a rule, active = well fitted curve in either direction with a large enough effect (not every such curve was filed as active); inconclusive = small, poorly fitted or top-dose-only effect, or another doubt; inactive = flat fitted curve, though single readings scatter. A value given as a limit tells only on which side of the number the result lay.

Chain of 3',5'-cyclic-AMP phosphodiesterase 4B (Homo sapiens) (Q07343 whole entry, looked up): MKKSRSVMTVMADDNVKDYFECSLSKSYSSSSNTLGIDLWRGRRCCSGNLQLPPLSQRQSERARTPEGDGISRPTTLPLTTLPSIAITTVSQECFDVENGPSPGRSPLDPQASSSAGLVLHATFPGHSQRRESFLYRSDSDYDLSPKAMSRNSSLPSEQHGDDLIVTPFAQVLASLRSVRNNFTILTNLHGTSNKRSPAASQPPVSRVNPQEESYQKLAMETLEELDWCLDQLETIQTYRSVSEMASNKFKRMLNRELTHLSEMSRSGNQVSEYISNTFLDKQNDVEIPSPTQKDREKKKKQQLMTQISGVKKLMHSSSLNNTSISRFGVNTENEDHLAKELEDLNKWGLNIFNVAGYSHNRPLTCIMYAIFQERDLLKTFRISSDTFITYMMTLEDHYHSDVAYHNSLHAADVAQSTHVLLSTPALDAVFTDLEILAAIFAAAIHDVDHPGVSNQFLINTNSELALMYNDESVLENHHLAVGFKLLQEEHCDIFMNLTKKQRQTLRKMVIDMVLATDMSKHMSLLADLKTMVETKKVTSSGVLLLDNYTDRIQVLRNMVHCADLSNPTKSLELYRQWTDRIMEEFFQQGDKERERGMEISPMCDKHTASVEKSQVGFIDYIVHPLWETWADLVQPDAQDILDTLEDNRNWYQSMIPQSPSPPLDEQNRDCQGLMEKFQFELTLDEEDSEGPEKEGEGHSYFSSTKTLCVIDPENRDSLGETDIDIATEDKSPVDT
Chain of Ubiquitin carboxyl-terminal hydrolase 1 (Homo sapiens) (O94782 whole entry, looked up): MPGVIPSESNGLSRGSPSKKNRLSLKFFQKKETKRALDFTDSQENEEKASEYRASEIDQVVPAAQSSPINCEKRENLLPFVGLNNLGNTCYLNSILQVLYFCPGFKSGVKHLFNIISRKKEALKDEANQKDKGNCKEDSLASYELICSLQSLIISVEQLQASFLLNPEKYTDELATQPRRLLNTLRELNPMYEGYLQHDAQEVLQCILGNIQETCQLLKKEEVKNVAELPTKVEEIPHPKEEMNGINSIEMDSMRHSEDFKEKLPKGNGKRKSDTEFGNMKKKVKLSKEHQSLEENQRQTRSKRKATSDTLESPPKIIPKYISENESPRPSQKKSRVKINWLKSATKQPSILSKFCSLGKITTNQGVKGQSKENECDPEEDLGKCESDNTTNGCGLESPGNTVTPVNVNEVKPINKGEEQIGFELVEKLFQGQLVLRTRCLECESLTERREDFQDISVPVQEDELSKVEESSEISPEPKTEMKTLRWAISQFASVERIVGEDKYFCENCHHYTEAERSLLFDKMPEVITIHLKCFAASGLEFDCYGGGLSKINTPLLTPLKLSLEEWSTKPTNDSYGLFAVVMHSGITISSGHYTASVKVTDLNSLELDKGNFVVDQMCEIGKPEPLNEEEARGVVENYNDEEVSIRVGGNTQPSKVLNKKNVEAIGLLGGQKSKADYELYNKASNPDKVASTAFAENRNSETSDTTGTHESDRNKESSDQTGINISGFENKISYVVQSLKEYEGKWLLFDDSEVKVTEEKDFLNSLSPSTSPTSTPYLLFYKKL
Chain of Cytochrome P450 1A2 (Homo sapiens) (P05177 whole entry, looked up): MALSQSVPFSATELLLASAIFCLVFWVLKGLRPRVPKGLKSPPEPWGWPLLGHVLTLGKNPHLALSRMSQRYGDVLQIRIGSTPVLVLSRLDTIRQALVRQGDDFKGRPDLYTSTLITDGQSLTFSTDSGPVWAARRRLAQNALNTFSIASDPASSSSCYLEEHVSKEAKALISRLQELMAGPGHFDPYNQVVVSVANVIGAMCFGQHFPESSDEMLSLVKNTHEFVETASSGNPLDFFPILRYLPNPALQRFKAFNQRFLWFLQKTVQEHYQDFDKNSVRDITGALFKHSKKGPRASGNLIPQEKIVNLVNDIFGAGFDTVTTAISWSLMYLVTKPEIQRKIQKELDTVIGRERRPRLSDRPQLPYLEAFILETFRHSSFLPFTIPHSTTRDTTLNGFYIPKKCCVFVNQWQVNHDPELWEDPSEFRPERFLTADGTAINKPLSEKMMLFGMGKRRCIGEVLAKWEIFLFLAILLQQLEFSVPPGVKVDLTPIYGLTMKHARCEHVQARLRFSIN
Chain of Luciferin 4-monooxygenase (Photinus pyralis) (P08659 whole entry, looked up): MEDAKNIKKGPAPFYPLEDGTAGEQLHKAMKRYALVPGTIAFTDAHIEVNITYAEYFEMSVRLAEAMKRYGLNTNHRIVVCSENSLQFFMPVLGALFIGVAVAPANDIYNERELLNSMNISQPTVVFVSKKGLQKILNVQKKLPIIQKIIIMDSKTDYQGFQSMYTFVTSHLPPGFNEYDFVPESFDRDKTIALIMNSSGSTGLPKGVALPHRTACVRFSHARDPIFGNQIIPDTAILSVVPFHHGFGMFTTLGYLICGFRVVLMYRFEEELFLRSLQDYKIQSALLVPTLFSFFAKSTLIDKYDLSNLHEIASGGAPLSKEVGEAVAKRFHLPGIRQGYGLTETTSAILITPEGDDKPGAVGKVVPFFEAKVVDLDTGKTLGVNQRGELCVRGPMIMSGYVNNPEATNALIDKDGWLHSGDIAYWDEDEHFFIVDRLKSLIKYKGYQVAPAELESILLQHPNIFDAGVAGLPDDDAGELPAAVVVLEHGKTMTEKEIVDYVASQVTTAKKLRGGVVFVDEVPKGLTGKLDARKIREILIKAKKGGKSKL
Chain of ATP-dependent 6-phosphofructokinase (Trypanosoma brucei brucei) (O15648 whole entry, looked up): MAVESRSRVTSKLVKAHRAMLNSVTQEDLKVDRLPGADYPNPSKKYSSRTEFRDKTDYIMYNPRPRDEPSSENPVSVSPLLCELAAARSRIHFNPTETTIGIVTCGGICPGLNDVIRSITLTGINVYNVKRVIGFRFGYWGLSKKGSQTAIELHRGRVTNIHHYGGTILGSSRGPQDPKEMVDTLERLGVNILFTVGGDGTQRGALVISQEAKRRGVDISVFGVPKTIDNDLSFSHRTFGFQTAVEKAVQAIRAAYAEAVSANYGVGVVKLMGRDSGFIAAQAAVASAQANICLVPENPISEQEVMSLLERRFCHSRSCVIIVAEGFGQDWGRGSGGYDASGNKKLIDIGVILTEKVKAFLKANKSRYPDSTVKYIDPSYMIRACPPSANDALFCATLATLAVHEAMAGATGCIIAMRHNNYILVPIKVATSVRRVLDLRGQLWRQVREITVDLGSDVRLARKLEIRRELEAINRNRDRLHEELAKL

On to `CC[C@@H]1OC(=O)[C@H](C)[C@H](O[C@@H]2C[C@](C)(OC)[C@H](O)[C@H](C)O2)[C@H](C)[C@H](O[C@@H]2O[C@@H](C)C[C@@H](N(C)C)[C@@H]2O)[C@](C)(O)C[C@H](C)C(=O)[C@H](C)[C@H](O)[C@]1(C)O`, for which the result in assay [1] and in assay [5] was inactive. The Potency entry in assay [2] and in assay [4] was “inactive” each time. For the same compound, the activity change, negative = inhibition in [3] is 0.792% (inactive); in assay [6] (at 25.7 µM (top of the series)), -1.3% (inactive). The max response in assay [6] (setting [13]) amounted to 9.04%; in [6] (setting [14]) it was 8.95%.
In the case of `N#Cc1cccc(-c2cncnc2-n2ccnc2)c1`, the compound was called inactive in assay [1] and in assay [5]. In addition, the Potency was 15.8 µM (active) in assay [2] and > 46 µM (inactive) in assay [7]. In addition, the activity change, negative = inhibition was -7.66% [at 7.69 µM] (inactive) in assay [3] and 8.24% (inactive) in assay [6] (at 57.5 µM (top of the series)). Besides, the Potency entry in assay [4] and in assay [8] was “inactive” each time. Besides, the max response in assay [6] (setting [13]) amounted to 16.1%; in assay [6] (setting [14]) it was 24.6%.
For the compound `C#C[C@@]1(OC(C)=O)CC[C@@H]2[C@@H]3CCC4=C[C@@H](OC(C)=O)CC[C@H]4[C@H]3CC[C@]21C`, the outcome in assay [1] and in assay [9] was inactive. Moreover, the Potency result in [2], in [4] and in [8] was “inactive” throughout. The Potency in [10] and in assay [7] was > 20.6 µM (inactive) each time. For the same compound, the activity change, negative = inhibition in assay [6] (at 25.7 µM (top of the series)) is -2.38% (inactive). Besides, the max response in assay [6] (setting [13]) and in [6] (setting [14]) was -9.18% each time.
Take `Clc1ccc(CC[C@H](Cn2ccnc2)Sc2c(Cl)cccc2Cl)cc1`: the call in [1], in assay [9] and in [11] was inactive. Besides, the Potency was 3.98 µM (active) in [2], > 20.6 µM (inactive) in assay [10], > 20.6 µM (inactive) in assay [7] and 3.98 µM (active) with SC27B. Besides, the Potency result in assay [4] and in assay [12] was “inactive” throughout. Besides, in assay [6] (at 25.7 µM (top of the series)), the activity change, negative = inhibition is 3.47% (inactive). Further, the max response is -3.86% in assay [6] (setting [13]) and -6.78% in assay [6] (setting [14]).
On to `COc1cc2cc3c4cc(OC)c(OC)cc4cc[n+]3c(C)c2cc1OC`, for which the call in [1], in assay [9] and in assay [5] was inactive. Also, the Potency result in assay [2] and in assay [8] was “inactive” each time. Moreover, the Potency in assay [10] and in [7] was > 20.6 µM (inactive) throughout. Also, the activity change, negative = inhibition in assay [6] (at 25.7 µM (top of the series)) was 0.187% (inactive). Besides, the max response in assay [6] (setting [13]) is -9.25%; in assay [6] (setting [14]), -9.88%.
Take `CO/N=C(\C(=O)N[C@@H]1C(=O)N2C(C(=O)O)=C(COC(N)=O)CS[C@@H]12)c1ccco1`: the compound was called inactive in assay [1] and in assay [5]. The Potency entry in assay [2], in assay [4] and in assay [8] was “inactive” in each case. For the same compound, the figures for the activity change, negative = inhibition in assay [3] and in assay [6] (at 25.7 µM (top of the series)) were 6.11% (inactive) and 1.43% (inactive), respectively. Moreover, the Potency in [10] and in [7] was > 20.6 µM (inactive) throughout. Moreover, the max response in assay [6] (setting [13]) is -5.14%; in [6] (setting [14]) it was -2.21%.
`C#C[C@@]1(O)CC[C@@H]2[C@@H]3CCC4=CC(=O)CC[C@@H]4[C@H]3CC[C@]21CC`: the outcome in [1], in [9] and in assay [5] was inactive. Moreover, the Potency entry in [2], in [4] and in assay [8] was “inactive” throughout. The figures for the Potency in [10] and in assay [7] were 0.0832 µM (active) and > 20.6 µM (inactive), respectively. In assay [6] (at 25.7 µM (top of the series)), the activity change, negative = inhibition is -1.97% (inactive). Further, the results for the max response in [6] (setting [13]) and in assay [6] (setting [14]) were -10.3% and -10.4%, respectively.
On to `C#C[C@@]1(O)CC[C@@H]2[C@@H]3CCC4=CC(=O)CC[C@@H]4[C@H]3CC[C@]21C`, for which the result in assay [1] and in assay [5] was inactive. The Potency entry in assay [2], in [4] and in assay [8] was “inactive” in each case. For the same compound, the activity change, negative = inhibition in assay [3] is -7.42% (inactive); in assay [6] (at 25.7 µM (top of the series)) it was -2.83% (inactive). For the same compound, the max response in assay [6] (setting [13]) is -8.09%; in assay [6] (setting [14]), -9.96%.
As for `Nc1ccn([C@@H]2CC[C@H](CO)O2)c(=O)n1`, the compound was classed as inactive in assay [1] and in [5]. The Potency entry in assay [2] and in [4] was “inactive” each time. Besides, the results for the activity change, negative = inhibition in assay [3] and in assay [6] (at 25.7 µM (top of the series)) were -7.49% (inactive) and -3.47% (inactive), respectively. The values for the max response in [6] (setting [13]) and in assay [6] (setting [14]) were -4.3% and -6.51%, respectively.

(Values after PubChem BioAssay (NCATS).)
